# For some of these results: Potency and affinity values are given separately.
# Tests used:
# Set-up in all cases: scale not given: direction of the effect not stated beside the values
# [1] = target: Protein translocase subunit SecA (Escherichia coli (strain K12)) (UniProt P10408); assay: Assay to Identify E. coli SecA ATPase Inhibitors; format: functional; details: 30 µM
# [2] = target: T1, Ubiquitin-activating enzyme e1, putative (Leishmania donovani (strain BPK282A1)) (UniProt E9BSI1); assay: Leishmania donovani Ubiquitin Activating Enzyme (LdE1); format: functional; details: 30 µM
# T1 sequence (whole entry): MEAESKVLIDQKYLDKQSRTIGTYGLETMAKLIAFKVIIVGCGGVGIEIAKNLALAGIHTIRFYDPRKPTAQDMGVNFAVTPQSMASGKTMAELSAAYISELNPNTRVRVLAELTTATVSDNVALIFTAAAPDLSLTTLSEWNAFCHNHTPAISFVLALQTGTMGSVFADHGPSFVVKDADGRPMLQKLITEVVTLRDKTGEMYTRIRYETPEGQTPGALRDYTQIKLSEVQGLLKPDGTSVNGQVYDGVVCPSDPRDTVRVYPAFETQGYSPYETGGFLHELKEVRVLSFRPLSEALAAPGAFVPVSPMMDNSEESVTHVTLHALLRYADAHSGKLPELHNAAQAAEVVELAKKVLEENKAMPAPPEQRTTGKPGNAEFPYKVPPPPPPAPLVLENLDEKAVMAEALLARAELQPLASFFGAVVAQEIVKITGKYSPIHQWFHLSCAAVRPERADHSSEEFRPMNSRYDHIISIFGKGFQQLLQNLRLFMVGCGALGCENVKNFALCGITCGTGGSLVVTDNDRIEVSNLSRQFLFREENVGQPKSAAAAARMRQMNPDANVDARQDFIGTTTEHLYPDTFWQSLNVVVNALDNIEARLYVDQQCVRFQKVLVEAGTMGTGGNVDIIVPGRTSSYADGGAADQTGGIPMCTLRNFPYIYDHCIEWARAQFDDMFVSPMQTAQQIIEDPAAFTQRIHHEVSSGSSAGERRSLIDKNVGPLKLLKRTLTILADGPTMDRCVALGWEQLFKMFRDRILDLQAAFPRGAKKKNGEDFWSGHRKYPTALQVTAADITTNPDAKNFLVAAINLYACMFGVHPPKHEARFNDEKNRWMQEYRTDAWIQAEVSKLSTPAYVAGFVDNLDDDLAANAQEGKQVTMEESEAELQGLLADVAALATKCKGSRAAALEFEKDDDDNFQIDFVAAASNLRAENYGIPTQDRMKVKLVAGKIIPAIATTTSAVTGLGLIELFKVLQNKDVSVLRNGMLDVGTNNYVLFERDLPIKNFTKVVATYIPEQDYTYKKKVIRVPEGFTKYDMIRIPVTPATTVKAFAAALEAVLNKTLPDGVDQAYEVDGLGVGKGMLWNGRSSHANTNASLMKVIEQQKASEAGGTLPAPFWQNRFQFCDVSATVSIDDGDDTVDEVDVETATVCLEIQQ
# [3] = target: AMP-activated protein kinase, AMPK (Homo sapiens) (UniProt P54646+O43741+P54619+Q9UGJ0+Q9Y478+Q13131+Q9UGI9); assay: AMP-dependent Kinase enzyme assay. An in vitro enzyme assay that detects ADP turnover that is directly proportional to AMPK activity. This uses naive AMPK that is activated during the assay with MK-8722; format: functional; details: 30 µM
# [4] = target: Sialic acid-binding Ig-like lectin 9 (Homo sapiens) (UniProt Q9Y336); assay: Hs-Siglec9 ALPHAscreen SOP 20170721; details: 10 µM
# Chain of Sialic acid-binding Ig-like lectin 9 (Homo sapiens) (Q9Y336 whole entry): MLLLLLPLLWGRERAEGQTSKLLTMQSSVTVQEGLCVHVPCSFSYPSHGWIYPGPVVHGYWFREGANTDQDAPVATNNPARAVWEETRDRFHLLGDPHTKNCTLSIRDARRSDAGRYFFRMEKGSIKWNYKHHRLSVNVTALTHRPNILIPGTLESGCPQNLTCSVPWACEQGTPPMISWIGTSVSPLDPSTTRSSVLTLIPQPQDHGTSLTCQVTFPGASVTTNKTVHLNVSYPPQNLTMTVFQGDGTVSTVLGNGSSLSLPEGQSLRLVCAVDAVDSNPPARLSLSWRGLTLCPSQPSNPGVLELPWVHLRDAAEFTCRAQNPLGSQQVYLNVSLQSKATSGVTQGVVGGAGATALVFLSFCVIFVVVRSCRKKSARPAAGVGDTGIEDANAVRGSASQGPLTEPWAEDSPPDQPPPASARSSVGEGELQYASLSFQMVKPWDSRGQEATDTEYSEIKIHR
# [5] = system: Trypanosoma cruzi; assay: Trypanosoma cruzi phosphomannomutase and mannose-1-phosphate guanylyltransferase assay; format: functional; details: 10 µM
# [6] = target: T2, Arginase-2, mitochondrial (Homo sapiens) (UniProt P78540); assay: in vitro enzyme assay to detect the production of urea directly proportional to the activity of Arginase II; format: functional; details: 33.3 µM; further: in the data most compounds retested in dose-response had high values
# T2 sequence (whole entry): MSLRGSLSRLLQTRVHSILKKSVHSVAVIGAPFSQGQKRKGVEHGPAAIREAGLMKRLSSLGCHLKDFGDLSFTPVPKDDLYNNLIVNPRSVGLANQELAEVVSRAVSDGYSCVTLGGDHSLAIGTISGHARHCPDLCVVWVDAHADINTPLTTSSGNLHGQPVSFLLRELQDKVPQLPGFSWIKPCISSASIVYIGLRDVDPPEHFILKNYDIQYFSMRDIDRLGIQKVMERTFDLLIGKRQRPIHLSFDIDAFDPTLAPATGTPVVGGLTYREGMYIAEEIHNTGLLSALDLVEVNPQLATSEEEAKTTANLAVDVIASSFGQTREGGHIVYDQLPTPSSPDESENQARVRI
# [7] = target: T3, Proteasome subunit beta (Trypanosoma cruzi) (UniProt O96673); assay: Trypanosoma cruzi proteasome chymotrypsin-like activity (TcProtChymo) assay.; further: in the data most compounds retested in dose-response had high values; format: functional; details: 9.37 µM
# T3 sequence (whole entry): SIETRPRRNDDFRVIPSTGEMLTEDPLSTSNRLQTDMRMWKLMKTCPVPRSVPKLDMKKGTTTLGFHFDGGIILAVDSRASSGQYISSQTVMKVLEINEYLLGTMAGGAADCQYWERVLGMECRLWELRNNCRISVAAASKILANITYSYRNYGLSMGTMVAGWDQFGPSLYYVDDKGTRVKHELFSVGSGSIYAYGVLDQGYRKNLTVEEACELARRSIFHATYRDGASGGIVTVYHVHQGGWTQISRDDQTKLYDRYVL
# [8] = organism: Homo sapiens; assay: To identify inhibition of the IFN signalling (Jak-Stat) pathway via expression of an eGFP reporter gene under the control of an IFN-stimulated response element (ISRE) containing MxA promoter.; format: functional; details: 30 µM
# [9] = target: T4, Tyrosyl-tRNA synthetase, putative (Trypanosoma cruzi (strain CL Brener)) (UniProt Q4DSP6); assay: Trypanosoma cruzi tyrosyl tRNA synthetase (TcYRS) _High Tyrosine SOP; format: functional; details: 30 µM; further: in the data most compounds retested in dose-response had high values
# T4 sequence (whole entry): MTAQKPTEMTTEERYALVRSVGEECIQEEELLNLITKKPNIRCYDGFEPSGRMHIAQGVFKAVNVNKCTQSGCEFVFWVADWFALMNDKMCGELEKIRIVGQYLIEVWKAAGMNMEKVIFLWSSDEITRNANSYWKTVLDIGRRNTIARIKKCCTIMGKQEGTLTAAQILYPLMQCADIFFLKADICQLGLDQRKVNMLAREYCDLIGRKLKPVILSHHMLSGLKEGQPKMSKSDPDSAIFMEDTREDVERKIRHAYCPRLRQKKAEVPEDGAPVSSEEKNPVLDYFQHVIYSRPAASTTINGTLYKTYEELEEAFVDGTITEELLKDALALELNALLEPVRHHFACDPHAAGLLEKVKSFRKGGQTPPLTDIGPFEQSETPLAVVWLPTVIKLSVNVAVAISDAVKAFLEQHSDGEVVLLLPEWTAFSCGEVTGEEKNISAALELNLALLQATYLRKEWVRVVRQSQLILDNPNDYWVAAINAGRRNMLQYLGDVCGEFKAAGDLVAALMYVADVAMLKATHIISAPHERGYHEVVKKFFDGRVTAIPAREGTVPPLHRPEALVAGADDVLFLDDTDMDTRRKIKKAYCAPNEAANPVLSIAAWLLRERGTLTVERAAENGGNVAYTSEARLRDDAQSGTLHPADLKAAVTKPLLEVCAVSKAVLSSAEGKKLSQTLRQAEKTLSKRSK
# [10] = target: T4, Tyrosyl-tRNA synthetase, putative (Trypanosoma cruzi (strain CL Brener)); assay: Trypanosoma cruzi tyrosyl tRNA synthetase (TcYRS) SOP; format: functional; details: 30 µM
# [11] = target: Chromo domain-containing protein 1 (Saccharomyces cerevisiae (strain ATCC 204508 / S288c) (Baker's yeast)) (UniProt P32657); assay: ScCHD-1 Enzyme Inhibition Assay; format: functional; details: 30 µM; further: in the data most compounds retested in dose-response had high values
# Chain of Chromo domain-containing protein 1 (Saccharomyces cerevisiae (strain ATCC 204508 / S288c) (Baker's yeast)) (P32657 whole entry, the tested form may be a part): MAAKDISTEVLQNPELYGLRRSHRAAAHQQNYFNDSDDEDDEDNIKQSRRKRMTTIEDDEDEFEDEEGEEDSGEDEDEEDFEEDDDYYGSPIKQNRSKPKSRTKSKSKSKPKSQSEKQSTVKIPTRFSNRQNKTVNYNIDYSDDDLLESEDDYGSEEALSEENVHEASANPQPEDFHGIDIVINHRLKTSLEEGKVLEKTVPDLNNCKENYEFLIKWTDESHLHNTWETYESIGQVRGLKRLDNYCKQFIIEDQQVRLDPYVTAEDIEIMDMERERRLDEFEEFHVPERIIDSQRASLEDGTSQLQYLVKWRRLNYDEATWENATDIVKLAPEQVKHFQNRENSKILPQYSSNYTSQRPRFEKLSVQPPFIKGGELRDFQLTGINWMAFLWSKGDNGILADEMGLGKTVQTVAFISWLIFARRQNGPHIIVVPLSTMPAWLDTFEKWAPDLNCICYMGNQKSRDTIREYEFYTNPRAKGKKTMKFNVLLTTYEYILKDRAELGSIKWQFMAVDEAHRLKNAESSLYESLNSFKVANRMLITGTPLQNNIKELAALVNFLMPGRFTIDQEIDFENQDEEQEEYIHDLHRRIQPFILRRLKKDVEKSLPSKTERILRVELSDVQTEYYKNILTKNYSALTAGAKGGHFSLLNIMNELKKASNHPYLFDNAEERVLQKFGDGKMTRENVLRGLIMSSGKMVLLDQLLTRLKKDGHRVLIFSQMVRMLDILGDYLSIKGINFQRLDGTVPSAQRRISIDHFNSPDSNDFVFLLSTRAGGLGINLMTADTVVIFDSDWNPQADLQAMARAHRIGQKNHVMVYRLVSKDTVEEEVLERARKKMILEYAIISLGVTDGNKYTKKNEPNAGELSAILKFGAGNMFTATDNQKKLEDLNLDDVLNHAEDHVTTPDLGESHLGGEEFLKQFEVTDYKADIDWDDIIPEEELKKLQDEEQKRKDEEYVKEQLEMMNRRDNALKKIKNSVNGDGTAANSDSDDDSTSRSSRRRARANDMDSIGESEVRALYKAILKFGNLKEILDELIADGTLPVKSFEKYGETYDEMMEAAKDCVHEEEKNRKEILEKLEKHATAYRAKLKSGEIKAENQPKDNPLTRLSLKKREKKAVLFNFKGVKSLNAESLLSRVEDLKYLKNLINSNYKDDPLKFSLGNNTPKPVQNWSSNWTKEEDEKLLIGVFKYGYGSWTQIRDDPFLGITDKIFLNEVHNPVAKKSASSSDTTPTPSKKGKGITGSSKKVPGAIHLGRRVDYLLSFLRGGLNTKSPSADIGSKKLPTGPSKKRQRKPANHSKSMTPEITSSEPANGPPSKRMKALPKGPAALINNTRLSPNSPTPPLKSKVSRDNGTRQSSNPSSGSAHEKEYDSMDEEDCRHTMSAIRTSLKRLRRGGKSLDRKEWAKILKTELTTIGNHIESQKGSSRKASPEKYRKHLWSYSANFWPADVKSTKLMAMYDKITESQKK
# Chain of Protein translocase subunit SecA (Escherichia coli (strain K12)) (P10408 whole entry): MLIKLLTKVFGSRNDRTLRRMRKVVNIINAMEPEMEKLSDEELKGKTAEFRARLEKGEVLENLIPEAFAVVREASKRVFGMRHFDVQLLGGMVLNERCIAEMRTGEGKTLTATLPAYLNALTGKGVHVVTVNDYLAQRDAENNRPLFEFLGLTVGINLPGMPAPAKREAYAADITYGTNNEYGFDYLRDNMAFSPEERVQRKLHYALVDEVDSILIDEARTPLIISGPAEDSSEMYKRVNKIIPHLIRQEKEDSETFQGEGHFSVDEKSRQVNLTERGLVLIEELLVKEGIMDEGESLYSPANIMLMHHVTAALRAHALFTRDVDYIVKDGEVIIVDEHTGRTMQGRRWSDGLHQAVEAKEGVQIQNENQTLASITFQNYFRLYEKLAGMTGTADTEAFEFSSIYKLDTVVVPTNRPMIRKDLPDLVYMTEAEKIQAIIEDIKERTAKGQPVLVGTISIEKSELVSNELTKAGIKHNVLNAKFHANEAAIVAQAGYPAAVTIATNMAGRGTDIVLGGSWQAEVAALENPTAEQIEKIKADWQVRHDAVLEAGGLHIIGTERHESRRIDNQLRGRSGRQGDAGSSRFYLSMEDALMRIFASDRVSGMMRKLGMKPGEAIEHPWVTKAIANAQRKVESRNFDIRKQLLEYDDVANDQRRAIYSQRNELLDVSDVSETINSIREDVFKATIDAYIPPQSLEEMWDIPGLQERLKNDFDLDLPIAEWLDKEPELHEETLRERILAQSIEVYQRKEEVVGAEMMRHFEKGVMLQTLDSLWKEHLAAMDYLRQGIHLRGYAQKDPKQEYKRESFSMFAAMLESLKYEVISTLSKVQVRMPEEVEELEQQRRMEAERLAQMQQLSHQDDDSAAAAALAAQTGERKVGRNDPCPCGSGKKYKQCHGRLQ
compound,measurement,setting,value
CCn1c(Cn2cncn2)nnc1C1CCN(C(=O)CCSC)CC1,Percent Effect,[1],-3.03%
same,Percent Effect,[2],2.7%
same,Percent Effect,[3],-5.34%
same,Percent Effect,[4],25.4%
same,Percent Effect,[5],3.23%
same,Percent Effect,[6],20.6%
same,Percent Effect,[7],0.944%
same,Percent Effect,[8],20.4%
same,Percent Effect,[9],6.45%
same,Percent Effect,[10],13.6%
same,Percent Effect,[11],-3.37%
Fc1ccc(CN2CCO[C@H]3[C@H](OCC4CC4)CC[C@@H]32)cc1,Percent Effect,[1],-2.57%
same,Percent Effect,[2],-2.67%
same,Percent Effect,[3],3.82%
same,Percent Effect,[4],0.245%
same,Percent Effect,[5],4.83%
same,Percent Effect,[6],-41.4%
same,Percent Effect,[7],8.89%
same,Percent Effect,[8],-14.2%
same,Percent Effect,[9],2.08%
same,Percent Effect,[10],-30%
same,Percent Effect,[11],-4.58%
COCCOc1ccc(NC(=O)C2CCC2)cn1,Percent Effect,[1],-2.7%
same,Percent Effect,[2],17.7%
same,Percent Effect,[3],1.58%
same,Percent Effect,[4],-6%
same,Percent Effect,[5],0.85%
same,Percent Effect,[6],5.7%
same,Percent Effect,[7],15.6%
same,Percent Effect,[8],-2.54%
same,Percent Effect,[9],9.36%
same,Percent Effect,[10],16.5%
same,Percent Effect,[11],-6.65%
NC(=O)NCC1CCCCN1C(=O)c1cccc(C(F)(F)F)c1 (stereo unspecified),Percent Effect,[1],-6.54%
same,Percent Effect,[2],21.1%
same,Percent Effect,[3],-2.74%
same,Percent Effect,[4],13.3%
same,Percent Effect,[5],4.95%
same,Percent Effect,[6],-6.47%
same,Percent Effect,[7],2.79%
same,Percent Effect,[8],-1.19%
same,Percent Effect,[9],5.42%
same,Percent Effect,[10],16.1%
same,Percent Effect,[11],-9.06%
Cc1nccc([C@@H]2C[C@@H]3CCN(S(C)(=O)=O)C[C@H]3O2)n1,Percent Effect,[1],-4.82%
same,Percent Effect,[2],8.11%
same,Percent Effect,[3],-5.02%
same,Percent Effect,[4],10.6%
same,Percent Effect,[5],7.14%
same,Percent Effect,[6],-0.744%
same,Percent Effect,[7],7.64%
same,Percent Effect,[8],6.16%
same,Percent Effect,[9],8.6%
same,Percent Effect,[10],13.6%
same,Percent Effect,[11],-3.19%
CN1CCC(NC(=O)NCc2csc(Br)c2)CC1,Percent Effect,[1],-2.29%
same,Percent Effect,[2],13.5%
same,Percent Effect,[3],4.89%
same,Percent Effect,[4],6.05%
same,Percent Effect,[5],3.25%
same,Percent Effect,[6],-3.88%
same,Percent Effect,[7],10.4%
same,Percent Effect,[8],2.14%
same,Percent Effect,[9],9.9%
same,Percent Effect,[10],18.3%
same,Percent Effect,[11],-4.58%
COc1ccc2cc(C(=O)N3CCCCC3CC(N)=O)[nH]c2c1 (stereo unspecified),Percent Effect,[1],-4.78%
same,Percent Effect,[2],15.6%
same,Percent Effect,[3],7.25%
same,Percent Effect,[4],13.8%
same,Percent Effect,[5],-0.187%
same,Percent Effect,[6],-3.56%
same,Percent Effect,[7],5.57%
same,Percent Effect,[8],-10.4%
same,Percent Effect,[9],5.83%
same,Percent Effect,[10],12.2%
same,Percent Effect,[11],-4.84%
Cn1ccc(CN2CCC(Oc3ccccc3)CC2)cc1=O,Percent Effect,[1],-4.18%
same,Percent Effect,[2],18.2%
same,Percent Effect,[3],-0.911%
same,Percent Effect,[4],1.02%
same,Percent Effect,[5],-1.69%
same,Percent Effect,[6],-0.356%
same,Percent Effect,[7],4.05%
same,Percent Effect,[8],-2.92%
same,Percent Effect,[9],11.7%
same,Percent Effect,[10],24.4%
same,Percent Effect,[11],-10.1%
CCc1nc2ccccc2c(=O)n1CC1(O)CCN(S(C)(=O)=O)CC1,Percent Effect,[1],-1.91%
same,Percent Effect,[2],17.6%
same,Percent Effect,[3],10.4%
same,Percent Effect,[4],9.5%
same,Percent Effect,[5],1.58%
same,Percent Effect,[6],7.66%
same,Percent Effect,[7],10.8%
same,Percent Effect,[8],17.4%
same,Percent Effect,[9],5.38%
same,Percent Effect,[10],14.3%
same,Percent Effect,[11],-11.7%
COC(=O)c1cccc(C(=O)N2CCN(c3ccccc3F)CC2)n1,Percent Effect,[1],-5.05%
same,Percent Effect,[2],20.8%
same,Percent Effect,[3],-7.33%
same,Percent Effect,[4],-10.6%
same,Percent Effect,[5],7.59%
same,Percent Effect,[6],1.94%
same,Percent Effect,[7],13.9%
same,Percent Effect,[8],15.5%
same,Percent Effect,[9],5.29%
same,Percent Effect,[10],16.7%
same,Percent Effect,[11],-10.4%
O=C(NCc1ccco1)[C@H]1C[C@H]2OCC[C@H]2N(S(=O)(=O)C2CC2)C1,Percent Effect,[1],-3.9%
same,Percent Effect,[2],8%
same,Percent Effect,[3],-0.23%
same,Percent Effect,[4],14.7%
same,Percent Effect,[5],-2.7%
same,Percent Effect,[6],-26.7%
same,Percent Effect,[7],8.38%
same,Percent Effect,[8],-14%
same,Percent Effect,[9],-1.04%
same,Percent Effect,[10],15%
same,Percent Effect,[11],-8.9%

# Reference: ChEMBL document CHEMBL3988442, “University of Dundee, Small-Polar-MMV Screening Library” (2021)
